# According to the supplement of paper PMC10127200:
# Counter-ions that a name gives are not always drawn.
# Experiments:
# Experiment in all cases: Euclidean distance of Cell Painting phenotypic profile (signed KS, 77 features) to DMSO centroid (dimensionless distance); 5 or 10 uM (library dependent); higher = stronger phenotypic change vs DMSO (phenoactivity)
# Details in all cases: 48 h
# 786-O = system: 786-O
# In short: (§1)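 Phenoactivity is computed as Euclidean distance to the median vehicle profile. The profiles, drawn from 77 Harmony features scored as signed Kolmogorov-Smirnov statistics versus same-plate vehicle wells, were corrected for plate position, correlation-weighted and replicate-averaged at the top dose. Stained cells were imaged confocally at 20X (9 fields/well) after 48 h with library compounds at 10 or 5 uM, 0.1% DMSO final, in five cancer lines and a healthy fibroblast line.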
# A549 = system: A549
# In short: as §1
# DU145 = system: DU145
# In short: as §1
# FB = system: FB
# In short: as §1
# HEPG2 = system: HEPG2
# In short: as §1
# OVCAR4 = system: OVCAR4
# In short: as §1
SMILES,Euclidean distance (786-O),Euclidean distance (A549),Euclidean distance (DU145),Euclidean distance (FB),Euclidean distance (HEPG2),Euclidean distance (OVCAR4)
CC(=O)[C@@]1(O)CC[C@H]2[C@@H]3C[C@H](C)C4=CC(=O)C=C[C@]4(C)[C@@]3(F)[C@@H](O)C[C@@]21C [Fluorometholone],0.819,2.59,1.54,1.73,1.04,1.8
CC1(C)C2CCC1(C)C(O)C2 (stereo not drawn) [Borneol],1.17,0.812,1.16,0.792,0.614,1.08
Cc1cnc(Nc2ccc(OCCN3CCCC3)cc2)nc1Nc1cccc(S(=O)(=O)NC(C)(C)C)c1,4.21,4.4,2.95,4.43,2.96,3.56
CC(C)(O)[C@H]1CC[C@@](C)([C@H]2[C@@H](O)C[C@@]3(C)[C@@H]4C[C@H](O[C@@H]5O[C@H](CO)[C@@H](O)[C@H](O)[C@H]5O)[C@H]5C(C)(C)[C@@H](O[C@@H]6OC[C@@H](O)[C@H](O)[C@H]6O)CC[C@@]56C[C@@]46CC[C@]23C)O1 [Astragaloside A],4.07,3.46,3.2,2.61,2.19,3.11
CNC[C@H](O)[C@@H](O)[C@H](O)[C@H](O)CO [Meglumine],1.78,1.75,2.13,1.59,0.652,1.67
CCCC(=O)Nc1cccc(NC(=O)c2ccccc2Br)c1,1.43,1.02,1.04,1.14,1.27,0.946
c1ccc(-c2ccc(C(c3ccccc3)n3ccnc3)cc2)cc1 (stereo not drawn) [Bifonazole],1.54,1.43,1.19,1.17,0.639,1.31
CC[C@H](C)C[C@H](C)CCCCCCCCC(=O)N[C@H]1C[C@@H](O)[C@@H](NCCN)NC(=O)[C@@H]2[C@@H](O)CCN2C(=O)[C@H]([C@H](O)CCN)NC(=O)[C@H]([C@H](O)[C@@H](O)c2ccc(O)cc2)NC(=O)[C@@H]2C[C@@H](O)CN2C(=O)[C@H]([C@@H](C)O)NC1=O [Caspofungin Acetate],2.18,0.866,1.51,2.42,1.15,1.86
CCOC(=O)C1=C(COCCN)NC(C)=C(C(=O)OC)[C@@H]1c1ccccc1Cl [Levamlodipine],0.971,0.702,0.684,1.12,0.978,0.931
CC(=O)O[C@H]1C(=O)[C@@]2(C)[C@H]([C@H](OC(=O)c3ccccc3)[C@]3(O)C[C@H](OC(=O)[C@H](O)[C@@H](NC(=O)c4ccccc4)c4ccccc4)C(C)=C1C3(C)C)[C@]1(OC(C)=O)CO[C@@H]1C[C@@H]2O [Paclitaxel],3.07,2.6,4.23,2.69,2.08,2.73
CCCN1CCCC[C@H]1C(=O)Nc1c(C)cccc1C [Ropivacaine HCl],0.76,0.477,0.895,0.646,0.469,1.39
CN1CCN(S(=O)(=O)c2ccc(-c3cnc(N)c(C(=O)Nc4cccnc4)n3)cc2)CC1,3.21,3.47,1.43,1.66,1.34,3.18
CCCCNc1ccc(C(=O)OCCN(C)C)cc1 [Tetracaine HCl],0.993,0.918,0.964,1.06,0.941,1.79
COc1c(O[C@@H]2O[C@H](CO)[C@@H](O)[C@H](O)[C@H]2O)cc2c(c1OC)-c1ccc(SC)c(=O)cc1[C@@H](NC(C)=O)CC2 [Thiocolchicoside],0.819,0.537,0.944,1.41,0.502,1.21
CCc1cccc(CC)c1NC(=O)N1Cc2[nH]nc(NC(=O)c3ccc(N4CCN(C)CC4)cc3)c2C1,2.54,2.75,2.46,3.44,2.47,2.78
C[n+]1ccccc1/C=N/O [Pralidoxime chloride],1.41,0.85,1.53,1.2,0.755,1.08
O=c1cc(-c2ccccc2)oc2cc(O)c(O)c(O)c12 [Baicalein],1.38,1.65,1.25,2.7,0.918,1.08
Cc1cccc(C)c1OCC(=O)N[C@@H](Cc1ccccc1)[C@@H](O)C[C@H](Cc1ccccc1)NC(=O)[C@H](C(C)C)N1CCCNC1=O [Lopinavir],2.06,1.69,1.44,1.1,0.896,1.92
O=C(O)Cn1nnc(-c2cc(N3CCC(Oc4cc(F)ccc4Br)CC3)no2)n1,0.964,1.38,0.83,0.907,2.08,0.751
C[N+](C)(C)CCOC(=O)CCC(=O)OCC[N+](C)(C)C [Succinylcholine Chloride Dihydrate],1.36,2.04,1.93,1.82,1.34,1.91
CN(CCOc1ccc(CC2SC(=O)NC2=O)cc1)c1ccccn1 (stereo not drawn) [Rosiglitazone],1.31,0.979,0.878,1.79,0.962,1.14
O=C(O)CC[C@H]1CC[C@@](c2cc(F)ccc2F)(S(=O)(=O)c2ccc(Cl)cc2)CC1,1.76,1.71,0.876,1.8,1.76,1.58
N[C@@H]1CONC1=O [D-Cycloserine],1.67,1.18,1.43,0.939,0.865,0.96
C[C@]12CC[C@@H]3c4ccc(O)cc4CC[C@H]3[C@@H]1CC[C@@H]2OC(=O)CCC1CCCC1 [Estradiol Cypionate],1.29,1.56,1.4,1.23,0.84,1.34

SMILES,Euclidean distance (786-O),Euclidean distance (A549),Euclidean distance (DU145),Euclidean distance (FB),Euclidean distance (HEPG2),Euclidean distance (OVCAR4)
CC(=O)c1cc([N+](=O)[O-])c(Sc2cccc(Cl)c2Cl)s1,0.465,0.706,0.528,0.668,0.869,1.26
CONC(=O)c1ccccc1Nc1cc(Nc2cc(C)nn2C(C)C)ncc1Cl,1.35,1.28,1.33,2.01,0.825,1.5
CN1CC2c3ccccc3Oc3ccc(Cl)cc3C2C1 (stereo not drawn) [Asenapine],1.1,0.811,0.805,1.19,1.03,0.94
CCN(CC)C(=O)N1CCN(C)CC1 [Diethylcarbamazine citrate],0.755,0.674,0.703,0.826,0.536,1.14
Cc1cc(=O)n(-c2ccccc2)n1C [Antipyrine],1.52,0.45,1.03,1.42,0.888,0.707
O=C(Nc1ccccc1Br)N[C@@H]1CCN(c2ccc(C(F)(F)F)cn2)C1,0.896,0.999,0.688,0.9,0.544,1.21
C[n+]1c2ccccc2nc2ccccc21 [Phenazine methosulfate],5.13,2.82,4.95,4.99,3.66,2.78
O=C(O)Cc1ccccc1Nc1c(Cl)cccc1Cl [Diclofenac acid],0.971,0.349,2.62,0.749,0.668,0.711
CCOc1nc2cccc(C(=O)O)c2n1Cc1ccc(-c2ccccc2-c2nnn[nH]2)cc1 [Candesartan],2.07,1.74,1.69,3.34,0.856,1.84
COc1cc2c(cc1OC)C(=O)C(CC1CCN(Cc3ccccc3)CC1)C2 (stereo not drawn) [Donepezil],0.813,1.25,0.73,0.785,1.27,1.27
Cc1cc2c(F)c(Oc3ncnn4cc(OC[C@@H](C)OC(=O)[C@H](C)N)c(C)c34)ccc2[nH]1,2.11,1.25,1.14,1.57,0.818,1.35
COC(=O)c1ccc2c(c1)NC(=O)/C2=C(\Nc1ccc(N(C)C(=O)CN2CCN(C)CC2)cc1)c1ccccc1 [Nintedanib (BIBF 1120)],3.7,4.29,2.53,4.05,2.66,3.01
C[C@@H](O)[C@H]1C(=O)N2C(C(=O)O)=C(S[C@@H]3CN[C@H](C(=O)N(C)C)C3)[C@H](C)[C@H]12 [Meropenem Trihydrate],1.26,1.2,0.738,0.87,1.01,0.913
O=c1ccc2ccc(O)c(O)c2o1 [Daphnetin],1.49,0.859,0.975,1.15,1.18,0.972
COc1cc(NC(=O)c2ccccn2)ccc1Cl,1.08,0.966,0.845,1.02,0.638,1.19
O=C(O)[C@H](O)Cc1ccc(O)c(O)c1 [Danshensu],1.51,1.33,0.736,0.877,1.33,1.65
C=C1C(=O)[C@]23[C@H](O)[C@H]1CC[C@H]2[C@@]12CO[C@]3(O)[C@@H](O)[C@@H]1C(C)(C)CC[C@@H]2O [Oridonin],1.57,1.32,1.1,1.01,1.03,1.33
Nc1cc(F)ccc1NC(=O)c1ccc(CNC(=O)/C=C/c2cccnc2)cc1 [Tucidinostat (Chidamide)],3.36,2.59,2.35,3.31,3.09,2.66
COc1ccc(-c2cnc3c(-c4cccc5ncccc45)cnn3c2)cc1,0.556,0.926,1.07,0.678,0.785,0.818
C=CC(=O)Nc1cccc(Oc2nc(Nc3ccc(N4CCN(C)CC4)c(F)c3)nc3[nH]ccc23)c1 [Avitinib (AC0010)],4.87,4.16,3.49,3.92,3.45,3.76
CCOC(=O)[C@H]1O[C@@H]1C(=O)N[C@@H](CC(C)C)C(=O)NCCC(C)C [Aloxistatin],0.731,2.18,1.26,1.17,0.539,0.987
COc1ccc(CN(CCN(C)C)c2ncccn2)cc1 [Thonzylamine],1.16,1.66,1.32,1.44,0.672,1.89
O=C(CCCCCCNC(=O)c1cnc(N(c2ccccc2)c2ccccc2Cl)nc1)NO [Citarinostat (ACY-241)],1.92,2.05,2.16,3.07,2.52,1.75
C[C@]12CC[C@@H]3c4ccc(O)cc4CC[C@H]3[C@@H]1CCC2=O [Estrone],0.82,0.907,0.761,1.21,0.472,0.764
